The sequences below were run against ITGA2 (assay: pooled miR-30 sensor sort-seq; sequence = guide strand). Settings: shRNA.

Sequence	sensor-assay potency score (higher = more potent)
TTGACTGAGCGCTAACACCAGC	-1.15
TGAACTGTGATTTCTGTCCTGC	0.82
TTTCGTAGCACTTCGTCGCCCA	0.484
TTGCATATTGAATTGCTCCGAA	0.0822
TTCTGTTGGAATACTAGCGATT	-0.717
TAGCACTTCGTCGCCCACCAGA	-1.01
TAGGTCTGAACTTTGCACTGAA	-0.0543
TAAATCTCCATAGCCATCCAAG	-1.12
TTGCTTAGTAGGTCTGAACTTT	-0.177
TTGTCGGACATCTAGGACTAGA	-0.587
TAAACAGGTAGACTCTTCCTTC	0.446
TACTTCTGTCCCATCAACCGGC	0.167

Each sequence was assayed against ITGAM in the same assay as above. Settings: shRNA.

Sequence	sensor-assay potency score (higher = more potent)
TTCTCTTGGAAGGTCATTGCGT	-0.213
TTAAACAAGATCTCAGCTGTGC	0.114
TATTGATGCTGCATGACCCGAC	0.154
TTGAACTCCATGATTGCCTTGA	0.856
TTGCTGTCCACGTCCACGGAGC	-1.3
TCAGTGTCCAAGTTGAACCCAT	-0.0132

Reference: the OligoGym collection
